# S1P4 antagonist – S1P4 receptor antagonists, primary screen, cell-based; Sphingosine 1-phosphate receptor 4 (Homo sapiens), O95977; S1P4-expressing cells, antagonist mode, reporter read-out; inhibition, % at 4.98 µM; 220,000 tested, 0.26% active; AID 1510, 2009; in the data active means inhibition above about 29%
# Target sequence (O95977 whole entry, looked up): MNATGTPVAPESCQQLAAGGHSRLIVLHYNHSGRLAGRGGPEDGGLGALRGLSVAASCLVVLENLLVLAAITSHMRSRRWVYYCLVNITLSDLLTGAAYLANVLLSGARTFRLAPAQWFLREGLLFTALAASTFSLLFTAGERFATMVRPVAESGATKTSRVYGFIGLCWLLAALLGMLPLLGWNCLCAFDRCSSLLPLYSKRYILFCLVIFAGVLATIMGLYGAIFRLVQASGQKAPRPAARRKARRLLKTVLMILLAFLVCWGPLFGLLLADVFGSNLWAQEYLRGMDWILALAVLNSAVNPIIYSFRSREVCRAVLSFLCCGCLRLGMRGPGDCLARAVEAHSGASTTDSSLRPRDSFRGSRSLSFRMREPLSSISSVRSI
# Cl transport mod – KCC2 cotransporter modulators, thallium flux, primary screen, cell-based, HEK293 KCC2, FluoZin-2 fluorescence, MLSMR | Solute carrier family 12 member 5 (Homo sapiens), Q9H2X9 | KCC2 cells, thallium flux FluoZin-2 fluorescence | B-score of Tl+ flux slope (higher = more flux/activation; lower = inhibition) at 10 µM | 190,000 tested, 2.2% active;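 active means thallium flux slope and its plate-corrected score both differing from the plate sample mean at a set confidence after two filtering rounds, in either direction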;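 further: slope of fluorescence scaled to starting intensity during 10 to 20 s after thallium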
# ROMK primary – ROMK potassium channel modulators, primary screen, cell-based, thallium flux, MLSMR library; ATP-sensitive inward rectifier potassium channel 1 (Homo sapiens), P48048; Tet-inducible ROMK, thallium flux fluorescence; actives lie on both sides; B-score at 10 µM; 130,000 tested, 2% active; AID 1918, 2009;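 active means signal ratio slope over the read window, or its plate-corrected B-score, at least 3 SD from the plate mean, either direction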;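 further: B-score of the F/F0 ratio slope over 7 to 12 s after thallium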
# Target sequence (P48048 whole entry, looked up): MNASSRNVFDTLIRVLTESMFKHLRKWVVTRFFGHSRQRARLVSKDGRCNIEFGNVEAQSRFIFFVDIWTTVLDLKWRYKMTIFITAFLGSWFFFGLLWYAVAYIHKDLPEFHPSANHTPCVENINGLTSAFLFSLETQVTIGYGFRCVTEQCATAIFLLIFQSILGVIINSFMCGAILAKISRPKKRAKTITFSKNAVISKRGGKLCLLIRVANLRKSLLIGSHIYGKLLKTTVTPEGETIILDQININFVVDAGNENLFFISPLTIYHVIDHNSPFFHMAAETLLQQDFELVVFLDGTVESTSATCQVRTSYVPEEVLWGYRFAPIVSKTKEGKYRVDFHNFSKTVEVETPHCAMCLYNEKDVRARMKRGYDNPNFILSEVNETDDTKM
# S1P3 antag – S1P3 receptor antagonists, primary screen, cell-based; 170,000 tested, 0.27% active; CHO S1P3 NFAT-BLA reporter, FRET fluorescence, antagonist mode; inhibition, % at 4.98 µM; Sphingosine 1-phosphate receptor 3 (Homo sapiens), Q99500;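 active means inhibition above the plate cutoff, the mean inhibition of test wells on that plate plus 3 SD, cut at about 28% in these data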;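 further: cells challenged with S1P at its EC80 of 0.8 µM; blue over green emission ratio from cleaved BLA substrate after 4 h stimulation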
# RAM network inh – inhibitors of the yeast RAM network, primary screen, dse1pr::URA3 reporter, 5-FOA selection; S. cerevisiae dse1pr::URA3 reporter, 5-FOA growth OD615, 2 d; analog-sensitive cbk1-as2 kinase mutant strain; inhibition, % at 50 µM; 190,000 tested, 1.8% active;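 active means inhibition above a set limit, 3 SD over mean compound inhibition, cut at about 8.4% in these data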;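 further: inhibition rescues growth on 5-FOA so higher OD means more RAM inhibition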
# S1P4 ag – S1P4 receptor agonists, primary screen, cell-based | Sphingosine 1-phosphate receptor 4 (Homo sapiens), O95977 | S1P4-expressing cell line, agonist reporter assay | activation, % at 4.98 µM | 220,000 tested, 0.35% active | AID 1509, 2009; in the data active means activation above about 11%
# KCC2 secondary – KCC2 modulators in sodium-free buffer, confirmation, cell-based, HEK293 KCC2, thallium flux, secondary assay; 3,700 tested, 15% active; shares compounds with Cl transport mod; AID 1713, 2009; normalised thallium flux (F/F0 slope) at 10 µM; FluoZin2 fluorescence; active compounds read high;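 active means thallium flux slope above the same plate's solvent-only control mean plus 3 SD; inconclusive means the two replicate wells disagree; inactive means no significant difference from solvent-only control wells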
# KCC2 bumet counter – thallium flux persisting under bumetanide in KCC2 cells, confirmation, counter-screen for KCC2 modulator project, cell-based, HEK293 KCC2, FluoZin2, secondary assay 3 | HEK293-KCC2 + bumetanide/ouabain; active compounds read high | normalized thallium flux at 10 µM | shares compounds with Cl transport mod | 3,700 tested, 49% active;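 active means thallium entry rate above the same plate's blocked-transporter control wells by more than 3 SD; inconclusive means the two repeat wells disagree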;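 further: raw slope of fluorescence over initial fluorescence between 10 and 20 s after thallium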
# KCC2 secondary2 – KCC2 modulators without ouabain present, confirmation, cell-based, HEK293 KCC2, thallium flux, FluoZin2, secondary assay 2. thallium flux FluoZin2 fluorescence; actives lie on both sides; F/F0 rise rate, 10–20 s post-thallium. normalized thallium flux at 10 µM. 3,700 tested, 23% active. shares compounds with Cl transport mod. AID 1715, 2009;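 active means thallium flux slope more than 3 SD above or below the plate's solvent-only control mean, mostly below; inconclusive means the two repeat wells disagreed; inactive means no significant shift from solvent-only controls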
# HEK293 Tl flux – thallium flux modulation in parental HEK cells, confirmation, counter-screen for KCC2 modulator project, cell-based, counterscreen 1. shares compounds with Cl transport mod. HEK293 parental cells, thallium flux FluoZin2, ouabain; baseline-ratio fluorescence slope, 10–20 s after thallium. thallium flux rate (normalised fluorescence) at 10 µM. 3,700 tested, 46% active. AID 1716, 2009;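 active means thallium flux rate significantly above the same plate's solvent-only control wells, beyond their mean plus 3 SD; inconclusive means the two replicate wells gave conflicting results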
# KCC2 ouabain – KCC2 inhibitors and activators, ouabain retest, confirmation, HEK-KCC2 cells; shares compounds with Cl transport mod; HEK293-KCC2, thallium flux FluoZin2 fluorescence; bidirectional: low = inhibitor, high = activator; raw Tl+ flux slope (below DMSO = inhibition, above = activation) at 10 µM; 3,700 tested, 48% active; AID 1717, 2009;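 active means thallium flux slope beyond 3 SD from same-plate DMSO control mean in most replicates, usually higher, sometimes lower; inconclusive means repeat tests gave conflicting results; inactive means no significant difference from controls in most replicates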;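 further: slope of initial-normalized fluorescence between seconds 10 and 20 after thallium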
# HEK counter2 – native HEK Tl+ uptake effects, second counter-screen – HEK cells, counterscreen 2, counter-screen for KCC2 modulator project, confirmation; shares compounds with Cl transport mod; HEK293 parental, thallium flux FluoZin-2 fluorescence slope; thallium flux slope at 10 µM; 3,700 tested, 33% active; AID 1718, 2009;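 active means thallium flux slope above the same plate's solvent-control mean plus 3 SD in both duplicate wells; inconclusive means duplicate wells that disagreed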;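 further: run without ouabain in cells lacking the KCC2 cotransporter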
# A number is an active result; n = inactive; u = inconclusive; x = no result shown. A selection: hits, their analogues and other compounds. The true share with any hit is near 5.1%.
SMILES,S1P4 antagonist,Cl transport mod,ROMK primary,S1P3 antag,RAM network inh,S1P4 ag,KCC2 secondary,KCC2 bumet counter,KCC2 secondary2,HEK293 Tl flux,KCC2 ouabain,HEK counter2
CN(CC(=O)N1CC=C(c2ccccc2)CC1)S(=O)(=O)c1ccc2c(c1)c(=O)n(C)c(=O)n2C,n,-3.9,x,n,n,n,n,u,n,n,n,n
CCSC(=O)NC1CCCCC1,n,n,n,n,x,n,x,x,x,x,x,x
c1ccc2c(N3CCOCC3)nc(N3CCOCC3)nc2c1,n,n,n,x,n,n,x,x,x,x,x,x
O=C(Nc1nnc(-c2ccc(Cl)cc2)o1)Nc1ccccc1Cl,n,3.49,x,x,n,n,n,0.0263,n,u,n,u
CN(C)S(=O)(=O)c1cccc(NC(=S)Nc2cc(Cl)cc(Cl)c2)c1,n,n,n,x,n,n,x,x,x,x,x,x
Fc1ccc(Nc2nc(Oc3ccccc3F)nc(N3CCCC3)n2)cc1,n,x,n,x,n,n,n,n,n,n,n,n
OCC1(CCc2ccccc2)CCN(Cc2cc(Cl)ccc2O)CC1,n,n,n,n,n,n,x,x,x,x,x,x
CC(=O)O[C@]1(C(C)=O)CC[C@H]2[C@@H]3C[C@H](C)C4=CC(=O)CC[C@]4(C)[C@H]3CC[C@@]21C,n,n,n,n,n,n,x,x,x,x,x,x
O=C(CCCn1c(=O)oc2ccccc21)N1CCc2ccccc2C1,n,x,n,x,n,n,n,n,n,n,0.018,n
O=C(CN1C(=O)NC2(CCCCC2)C1=O)N1CCc2ccccc2C1,n,n,n,n,n,n,x,x,x,x,x,x
NC(N)=NCC(O)CN(c1ccccc1)c1ccccc1 (stereo unspecified),n,n,x,n,x,n,x,x,x,x,x,x
CCOC(=O)c1c(-c2ccccc2)csc1NC(=O)/C(C#N)=C/c1ccc(O)c(OC)c1,n,5.2,x,n,n,n,n,0.011,n,0.0095,n,n
O=C(NCc1ccc2c(c1)OCO2)c1ccc(COc2cccc(Cl)c2)o1,n,-6.9,x,n,n,n,n,n,n,n,u,n
Cc1nc(C(=O)NNC(=O)c2ccc(C(F)(F)F)cc2)cs1,n,5.1,n,n,x,n,n,0.02,n,0.01,u,u
O=C(CCc1nnc(-c2ccc3c(c2)OCO3)o1)N1CCC(c2ccc(F)cc2)C1 (stereo unspecified),n,-4.8,n,n,n,n,n,n,0.022,0.0062,0.014,u
C=CCn1c(CCNC(=O)c2ccccc2F)nnc1SCC(=O)Nc1nc2ccccc2s1,n,x,n,x,n,n,n,n,0.025,n,n,n
COC(=O)c1sc(NC(=S)NC(=O)c2ccccc2C)nc1C,n,91.9,n,n,n,n,0.0495,0.15,0.0418,0.101,0.0875,0.0329
O=c1c2ccccc2c(C=NCCCN2CCOCC2)c(O)n1Cc1ccccc1,n,n,x,n,n,n,x,x,x,x,x,x
O=C1CSC(=Nc2ccccc2)N1,n,5.7,n,x,n,n,n,u,n,n,n,u
COCNc1nc(OCC#N)nc(N(C)C)n1,n,7.6,n,n,n,n,n,n,n,n,n,n
Cc1ccccc1OCC(=O)N=Nc1c(O)n(C)c2ccccc12,n,28,x,n,x,n,u,0.029,n,0.029,0.031,0.022
CCCCN1CCc2[nH]c(=S)[nH]c(=O)c2C1,n,n,x,n,n,n,x,x,x,x,x,x
COc1ccc(/C=C/C2=NN(Cc3ccccc3)C(=O)CC2)cc1,n,x,n,n,n,n,x,x,x,x,x,x
CC1CCCCN1C(=S)NC(=O)c1cccs1 (stereo unspecified),n,36,x,n,x,n,0.022,0.057,n,0.034,0.05,0.016
Cc1ccc(NC(=O)CSCc2ccc(F)cc2)cc1,n,n,n,n,n,n,x,x,x,x,x,x
SMILES,S1P4 antagonist,Cl transport mod,ROMK primary,S1P3 antag,RAM network inh,S1P4 ag,KCC2 secondary,KCC2 bumet counter,KCC2 secondary2,HEK293 Tl flux,KCC2 ouabain,HEK counter2
CN(CC(=O)NCc1ccccn1)S(=O)(=O)c1ccc2ccccc2c1,n,n,n,n,n,n,x,x,x,x,x,x
O=C(N/N=C(\c1ccccc1)c1ccccn1)c1cccc([N+](=O)[O-])c1,n,12,x,n,n,n,u,0.028,n,0.02,0.031,0.021
CCOC(=O)C(C(=O)OCC)C(C[N+](=O)[O-])c1ccccc1 (stereo unspecified),n,n,n,n,n,n,x,x,x,x,x,x
COC(=O)c1ccc(S(=O)(=O)c2ccccc2)c(N)c1,n,n,x,x,n,n,x,x,x,x,x,x
Cc1cccc(NC(=S)NNC(=O)c2cc3c(s2)CCC(C)C3)c1C (stereo unspecified),n,36.9,n,n,n,n,n,0.0803,0.0614,0.0638,0.0625,0.0593
CCCn1c(=S)[nH]c2cc(OC)c(OC)cc2c1=O,n,11,n,x,n,n,0.013,0.022,n,u,u,u
CN1CCN(C(=S)NC(=O)c2ccco2)CC1,n,x,x,n,n,n,x,x,x,x,x,x
O=C(N/C=N/OCc1cccc(C(F)(F)F)c1)N1OC[C@@H]2COc3ccc4ccccc4c3[C@@H]21,n,n,x,x,n,n,x,x,x,x,x,x

# Screening data as filed in PubChem BioAssay.
